Results taken from PubChem BioAssay (Tox21).
Results filed as inconclusive are left out. Calls of active or inactive are those of the source. Unless noted, calls follow the shape of the dose curve; as a rule, active = well fitted curve in the direction sought with a large enough effect in the repeat runs; inconclusive = weak or mixed curves; inactive = no such curve, though single readings can be large; an effect the other way counts as inactive or inconclusive.

How the values were obtained:
[1] = target: Progesterone receptor (Homo sapiens) (UniProt P06401); assay: qHTS assay to identify small molecule agonists of the progesterone receptor (PR) signaling pathway (AID 1346784; calls by dose curve; also: nearly all actives have a fitted effect of over 30% in size)
Sequence of Progesterone receptor (Homo sapiens) (P06401 whole entry, looked up): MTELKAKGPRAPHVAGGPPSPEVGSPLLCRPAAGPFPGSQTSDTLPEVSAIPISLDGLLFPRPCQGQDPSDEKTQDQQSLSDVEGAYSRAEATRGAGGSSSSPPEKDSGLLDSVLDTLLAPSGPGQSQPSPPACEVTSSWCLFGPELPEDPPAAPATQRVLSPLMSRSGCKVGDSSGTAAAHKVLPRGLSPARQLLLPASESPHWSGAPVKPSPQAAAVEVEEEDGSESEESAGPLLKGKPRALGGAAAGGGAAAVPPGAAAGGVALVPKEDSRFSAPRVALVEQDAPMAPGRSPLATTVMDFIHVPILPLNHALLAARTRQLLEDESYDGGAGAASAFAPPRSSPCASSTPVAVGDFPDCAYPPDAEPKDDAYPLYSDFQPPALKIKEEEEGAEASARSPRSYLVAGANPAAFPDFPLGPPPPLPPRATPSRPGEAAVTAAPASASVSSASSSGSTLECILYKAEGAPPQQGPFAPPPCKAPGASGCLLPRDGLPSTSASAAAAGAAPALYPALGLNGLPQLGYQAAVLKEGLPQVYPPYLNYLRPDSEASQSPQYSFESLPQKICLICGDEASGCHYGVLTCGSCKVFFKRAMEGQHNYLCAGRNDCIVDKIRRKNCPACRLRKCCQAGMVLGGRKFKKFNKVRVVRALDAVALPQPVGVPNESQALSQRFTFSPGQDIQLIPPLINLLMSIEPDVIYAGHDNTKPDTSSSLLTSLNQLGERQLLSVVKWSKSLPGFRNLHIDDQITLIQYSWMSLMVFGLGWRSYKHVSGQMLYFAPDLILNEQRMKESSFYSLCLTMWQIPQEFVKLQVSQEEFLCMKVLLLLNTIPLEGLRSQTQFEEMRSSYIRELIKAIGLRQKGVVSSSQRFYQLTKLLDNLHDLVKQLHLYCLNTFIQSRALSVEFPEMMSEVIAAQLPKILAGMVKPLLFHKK
Procedure, shortened: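 Agonist qHTS: compounds pinned onto 3,000 PR-UAS-bla HEK 293T cells per well in charcoal-stripped serum medium, 16hr at 37C, then beta-lactamase activity measured by LiveBLAzer FRET fluorescence after 2 hours at room temperature.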

[2] = target: Progesterone receptor (Homo sapiens) (UniProt P06401); assay: qHTS assay to identify small molecule antagonists of the progesterone receptor (PR) signaling pathway (AID 1346795; active = well fitted inhibition curve with a large enough effect in the signal ratio in the repeat runs, not every such curve was filed as active; the % refers to the signal ratio; also: potency is read from the fitted curve at half-maximal effect)
Procedure, shortened: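 Antagonist mode with agonist R5020 at 1 nM final and 16 hr incubation at 37C. Reporter was beta-lactamase driven by UAS in HEK293T (PR-UAS-bla), 2% charcoal-stripped serum; signal from LiveBLAzer FRET substrate, 2 hr at room temperature.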

[3] = qHTS assay to identify small molecule antagonists of the TGF-beta/Smad signaling pathway - cell viability counter screen (AID 1346824); also: nearly all actives have a fitted effect of over 50% in size
Procedure, shortened: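 Cytotoxicity counter-screen run in the same wells as the beta-lactamase Smad reporter read: CellTiter-Glo luminescence after 30 min at room temperature. HEK 293T SBE-bla cells had 5 hr compound exposure at 37 C with TGF-beta1 (0.25 ng/mL stock).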

[4] = qHTS assay to identify small molecule agonists of the TGF-beta/Smad signaling pathway - cell viability counter screen (AID 1346829); also: top concentration of the series differs between compounds; nearly all actives have a fitted effect of over 45% in size
Procedure, shortened: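 Cytotoxicity counter screen: CellTiter-Glo luminescence (30 min, room temperature) measured in the SBE-bla HEK 293T reporter wells after 5 hr compound treatment at 37 C and the 2 hr substrate step.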

[5] = target: Thyrotropin-releasing hormone receptor (Homo sapiens) (UniProt P34981); assay: qHTS assay to identify small molecule antagonists of the thyrotropin-releasing hormone receptor (TRHR) signaling pathway (AID 1346877; active = well fitted inhibition curve with a large enough effect in the repeat runs, not every such curve was filed as active; also: series mostly up to about 51 µM)
Sequence of Thyrotropin-releasing hormone receptor (Homo sapiens) (P34981 whole entry, looked up): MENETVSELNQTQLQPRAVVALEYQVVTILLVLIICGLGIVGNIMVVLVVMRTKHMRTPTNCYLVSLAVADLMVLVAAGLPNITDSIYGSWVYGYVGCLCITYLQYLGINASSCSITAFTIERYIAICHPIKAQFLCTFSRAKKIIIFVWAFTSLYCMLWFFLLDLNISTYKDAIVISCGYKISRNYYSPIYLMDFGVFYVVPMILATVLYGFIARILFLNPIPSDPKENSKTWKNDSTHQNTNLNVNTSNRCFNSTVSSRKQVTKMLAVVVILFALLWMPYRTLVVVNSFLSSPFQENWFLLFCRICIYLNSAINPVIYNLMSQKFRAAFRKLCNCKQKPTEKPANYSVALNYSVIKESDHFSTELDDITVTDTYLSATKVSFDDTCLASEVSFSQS
Procedure, shortened: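 HEK293/TRHR cells, 18 h, 37 °C; Ca2+ dye 2 h; cpd 5 min RT; TRH 1 nM final; fluorescence read 3 min, 1 s intervals; 15 concs, triplicate.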

[6] = target: Thyrotropin-releasing hormone receptor (Homo sapiens) (UniProt P34981); assay: qHTS assay to identify small molecule agonists of the thyrotropin-releasing hormone receptor (TRHR) signaling pathway (AID 1346891; calls by dose curve; also: series mostly up to about 58 µM)
Procedure, shortened: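 Agonist-mode intracellular calcium readout: kinetic fluorescence over 3 min at 1 s intervals after compound addition to TRHR-HEK293 cells (18 h seeded, 2 h dye-loaded at 37 C). Fifteen concentrations, triplicates.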

[7] = Human pregnane X receptor (PXR) small molecule agonists, qHTS cell viability counter screen (AID 1346977); also: nearly all actives have a fitted effect of over 50% in size; also: potency is read from the fitted curve at half-maximal effect
Procedure, shortened: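 Same-well viability read: CellTiter-Fluor added after 23 hr compound exposure, fluorescence measured 1 hr later. Cells were PXR-Luc HepG2 seeded at 2,000/well in 5% charcoal-stripped FBS medium, rested 5 hr before dosing at 37 C.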

[8] = Caspase-3/7 induction in HepG2 cells by small molecules, qHTS assay (AID 1346978); also: nearly all actives have a fitted effect of over 15% in size
Procedure, shortened: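 Caspase-3/7 induction was measured by Caspase-Glo 3/7 luminescence (30 min, room temperature) after a 17 hr compound exposure of wild-type HepG2 cells seeded at 2,000 per well and pre-incubated 5 hr.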

[9] = Caspase-3/7 induction in CHO-K1 cells by small molecules, qHTS cell viability counter screen (AID 1346979); also: nearly all actives have a fitted effect of over 35% in size; also: potency is read from the fitted curve at half-maximal effect
Procedure, shortened: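 Cytotoxicity counter screen: CellTiter-Fluor added to compound-treated wild-type CHO-K1 cells at 16 h (37C, 5% CO2), fluorescence measured 1 h later; same wells as caspase-3/7 measurement.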

[10] = Caspase-3/7 induction in CHO-K1 cells by small molecules, qHTS assay (AID 1346980); also: nearly all actives have a fitted effect of over 15% in size
Procedure, shortened: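 Luminescent Caspase-Glo 3/7 read (30min, room temperature) quantified apoptosis induction. Cells were wild-type CHO-K1, treated with compound for 17hr at 37 C and 5% CO2.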

[11] = target: Cytochrome P450 2D6 (Homo sapiens) (UniProt P10635); assay: Cytochrome P450 Family 2 Subfamily D Member 6 (CYP2D6) small molecule antagonists: luciferase reporter qHTS assay (AID 1671196); also: series mostly up to about 120 µM; nearly all actives have a fitted effect of over 50% in size
Sequence of Cytochrome P450 2D6 (Homo sapiens) (P10635 whole entry, looked up): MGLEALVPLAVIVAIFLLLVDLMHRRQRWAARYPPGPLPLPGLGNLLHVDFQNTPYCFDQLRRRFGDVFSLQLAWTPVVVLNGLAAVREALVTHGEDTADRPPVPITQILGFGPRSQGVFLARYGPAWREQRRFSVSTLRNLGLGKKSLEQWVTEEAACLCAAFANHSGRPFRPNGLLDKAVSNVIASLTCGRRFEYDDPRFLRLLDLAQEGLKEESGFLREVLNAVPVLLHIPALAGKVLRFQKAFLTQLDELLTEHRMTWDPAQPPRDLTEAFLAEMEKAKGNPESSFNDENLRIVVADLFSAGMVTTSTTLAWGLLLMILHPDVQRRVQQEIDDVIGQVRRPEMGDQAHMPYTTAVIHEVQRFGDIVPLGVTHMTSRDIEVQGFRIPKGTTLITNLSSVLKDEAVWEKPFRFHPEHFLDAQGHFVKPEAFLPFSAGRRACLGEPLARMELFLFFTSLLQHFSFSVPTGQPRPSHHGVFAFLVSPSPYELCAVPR
Procedure, shortened: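 Luminogenic proluciferin substrate, CYP2D6 enzyme; 10 min RT preincubation with compound, NADPH regeneration system added, 1 h RT. Stop/detection reagent, 20 min RT, luminescence read (RLU). Signal proportional to CYP activity.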

[12] = target: Cytochrome P450 2C9 (Homo sapiens) (UniProt P11712); assay: Cytochrome P450 Family 2 Subfamily C Member 9 (CYP2C9) small molecule antagonists: luciferase reporter qHTS assay (AID 1671198); also: nearly all actives have a fitted effect of over 50% in size; also: potency is read from the fitted curve at half-maximal effect; as to activity change, negative = inhibition: series mostly up to about 120 µM
Sequence of Cytochrome P450 2C9 (Homo sapiens) (P11712 whole entry, looked up): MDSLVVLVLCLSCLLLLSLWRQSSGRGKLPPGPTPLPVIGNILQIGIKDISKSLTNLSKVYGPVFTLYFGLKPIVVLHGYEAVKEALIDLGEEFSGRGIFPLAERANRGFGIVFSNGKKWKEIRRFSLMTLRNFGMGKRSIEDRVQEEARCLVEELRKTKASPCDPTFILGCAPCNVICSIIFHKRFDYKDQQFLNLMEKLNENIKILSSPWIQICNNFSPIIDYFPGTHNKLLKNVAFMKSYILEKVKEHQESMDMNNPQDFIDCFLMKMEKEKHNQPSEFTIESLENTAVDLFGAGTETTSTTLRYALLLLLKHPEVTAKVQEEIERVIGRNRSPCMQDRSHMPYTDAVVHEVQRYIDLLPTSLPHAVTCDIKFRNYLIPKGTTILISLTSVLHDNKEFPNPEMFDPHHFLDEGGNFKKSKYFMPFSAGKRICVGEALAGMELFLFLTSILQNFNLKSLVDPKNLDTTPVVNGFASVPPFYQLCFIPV
Procedure, shortened: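 Enzyme-substrate mix preincubated with compound 10 min at room temperature; reaction started with NADPH regeneration solution, 1 h 37C. Luminescent luciferin product read after 20 min detection reagent.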

[13] = qHTS assay to identify small molecule agonists of the progesterone receptor (PR) signaling pathway - cell viability counter screen (AID 1346799; calls by dose curve; also: nearly all actives have a fitted effect of over 45% in size)
Procedure, shortened: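 Cytotoxicity measured by CellTiter-Glo luminescence (30 min, RT) in the same wells as the PR beta-lactamase agonist read. Those HEK293T cells had 16 h compound treatment at 37 C in 2% charcoal-stripped FBS medium.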

[14] = qHTS assay to identify small molecule agonists of the TGF-beta/Smad signaling pathway (AID 1346859; active = well fitted activation curve with a large enough effect in the signal ratio in the repeat runs, not every such curve was filed as active; the % refers to the signal ratio; also: series mostly up to about 77 µM)
Procedure, shortened: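 Fluorescence (ex 405 nm; em 460 and 530 nm) was read 2 h after LiveBLAzer FRET substrate at RT. The preceding compound treatment of overnight-plated SBE-bla HEK293T cells lasted 5 h at 37 C.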

[15] = target: Cytochrome P450 2C19 (Homo sapiens) (UniProt P33261); assay: Cytochrome P450 Family 2 Subfamily C Member 19 (CYP2C19) small molecule antagonists: luciferase reporter qHTS assay (AID 1671197); also: series mostly up to about 120 µM; nearly all actives have a fitted effect of over 65% in size
Sequence of Cytochrome P450 2C19 (Homo sapiens) (P33261 whole entry, looked up): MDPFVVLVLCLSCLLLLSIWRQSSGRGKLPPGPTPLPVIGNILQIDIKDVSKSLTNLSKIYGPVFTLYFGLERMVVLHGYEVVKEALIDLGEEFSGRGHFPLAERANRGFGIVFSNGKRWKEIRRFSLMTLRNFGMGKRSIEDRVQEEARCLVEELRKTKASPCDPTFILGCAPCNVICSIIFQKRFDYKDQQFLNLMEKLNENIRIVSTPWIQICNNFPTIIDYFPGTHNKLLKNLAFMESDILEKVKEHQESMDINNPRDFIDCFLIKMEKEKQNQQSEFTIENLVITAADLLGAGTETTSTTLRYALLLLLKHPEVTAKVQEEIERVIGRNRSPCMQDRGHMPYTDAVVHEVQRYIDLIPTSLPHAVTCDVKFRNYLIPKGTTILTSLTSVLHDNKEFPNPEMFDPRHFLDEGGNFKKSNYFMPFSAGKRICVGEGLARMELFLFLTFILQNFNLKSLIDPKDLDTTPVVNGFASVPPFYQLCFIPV
Procedure, shortened: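 Luminescent readout of CYP2C19 activity: luciferin product detected 20 min after adding detection reagent. Before that, compound and enzyme-substrate mix preincubated 10 min at room temperature; NADPH-regenerating system started a 1 h, 37C reaction. Ketoconazole as positive control.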

[16] = Caspase-3/7 induction in HepG2 cells by small molecules, qHTS cell viability counter screen (AID 1346981); also: series mostly up to about 92 µM; nearly all actives have a fitted effect of over 30% in size
Procedure, shortened: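 Fluorescence read-out of live-cell protease activity (CellTiter-Fluor) after 1 hr with reagent. This was measured in the same wells as the caspase-3/7 luminescence, on HepG2 cells exposed to DMSO-dissolved compounds for 16 hr at 37 C.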

[17] = target: Nuclear receptor subfamily 1 group I member 2 (Homo sapiens) (UniProt O75469); assay: Human pregnane X receptor (PXR) small molecule agonists, qHTS assay (AID 1346982); also: nearly all actives have a fitted effect of over 35% in size
Sequence of Nuclear receptor subfamily 1 group I member 2 (Homo sapiens) (O75469 whole entry, looked up): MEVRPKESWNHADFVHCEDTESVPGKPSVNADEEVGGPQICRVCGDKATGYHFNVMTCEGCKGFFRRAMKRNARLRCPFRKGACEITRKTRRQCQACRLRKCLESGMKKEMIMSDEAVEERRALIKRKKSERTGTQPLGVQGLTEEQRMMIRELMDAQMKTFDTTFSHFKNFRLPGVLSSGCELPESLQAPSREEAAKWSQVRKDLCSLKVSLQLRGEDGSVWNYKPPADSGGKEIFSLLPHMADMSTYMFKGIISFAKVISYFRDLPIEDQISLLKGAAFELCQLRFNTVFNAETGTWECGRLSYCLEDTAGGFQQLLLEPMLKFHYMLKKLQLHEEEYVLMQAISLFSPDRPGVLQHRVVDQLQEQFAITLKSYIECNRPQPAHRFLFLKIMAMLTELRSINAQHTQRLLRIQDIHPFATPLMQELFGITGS
Procedure, shortened: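 HepG2 PXR-Luc reporter line, 5% charcoal-stripped FBS; 5 hr pre-incubation, compound (DMSO) 24 hr at 37 C/5% CO2; ONE-Glo 30 min RT; luminescence read-out.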

[18] = qHTS assay to identify small molecule antagonists of the progesterone receptor (PR) signaling pathway - cell viability counter screen (AID 1346798); also: nearly all actives have a fitted effect of over 50% in size; also: potency is read from the fitted curve at half-maximal effect; as to activity change, negative = cytotoxicity: series mostly up to about 92 µM
Procedure, shortened: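 Cytotoxicity read as CellTiter-Glo luminescence (30 min, room temperature) in the same wells as the beta-lactamase readout. HEK293T PR-UAS-bla cells in charcoal-stripped 2% FBS received compound and R5020, then 16 h at 37C, 5% CO2.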
% is scaled to controls: 0 for no effect and ±100 for the full control effect.

NC1(c2ccc(-c3nc4ccn5c(=O)[nH]nc5c4cc3-c3ccccc3)cc2)CCC1
inactive: outcome [1] | Potency [2] | Potency [3] | Potency [4] | Potency [5] | Potency [6] | Potency [8] | Potency [10] | Potency [11] | Potency [12]
active: Potency [7] 26.6 µM | Potency [9] 26.6 µM

CCC(=O)CC(C)CC (stereo not drawn)
inactive: activation [1] -0.264% [at 0.349 µM] | activity change, negative = inhibition [2] 2.97% [at 0.348 µM] | activity change, negative = cytotoxicity [13] 1.66% [at 0.349 µM] | viability change, negative = cytotoxic [3] 13.2% [at 0.29 µM] | activity change, negative = cytotoxicity [4] 3.15% [at 0.29 µM] | activation [14] -0.839% [at 0.29 µM] | activity change, negative = cytotoxicity [7] 0.0659% [at 0.349 µM] | caspase activation [8] 1.2% [at 0.349 µM] | activity change, negative = cytotoxicity [9] 4.19% [at 0.349 µM] | caspase-3/7 activation [10] 0.142% [at 0.349 µM] | activity change, negative = inhibition [11] -13% [at 0.435 µM] | activity change, negative = inhibition [15] -5.38% [at 0.435 µM] | activity change, negative = inhibition [12] -10.1% [at 0.435 µM]

COc1ccc(C#N)cc1
inactive: outcome [1] | Potency [2] | Potency [13] | Potency [3] | Potency [4] | Potency [14] | Potency [5] | Potency [6] | Potency [7] | Potency [8] | Potency [9] | Potency [10] | Potency [16] | Potency [17] | Potency [11] | Potency [15] | Potency [12]

CS(C)(=O)=O
inactive: outcome [1] | Potency [18] | Potency [13] | Potency [3] | Potency [4] | Potency [14] | Potency [5] | Potency [6] | Potency [7] | Potency [8] | Potency [9] | Potency [10] | Potency [16] | Potency [17] | Potency [11] | Potency [15] | Potency [12]

COc1cccc(O)c1
inactive: outcome [1] | Potency [18] | Potency [13] | Potency [3] | Potency [4] | Potency [14] | Potency [5] | Potency [6] | Potency [7] | Potency [8] | Potency [9] | Potency [10] | Potency [16] | Potency [17] | Potency [11] | Potency [15] | Potency [12]

COc1ccc2sc(C(=O)Nc3nnn[nH]3)c(OC(C)C)c2c1
active: Potency [2] 54.3 µM | Potency [7] 24.2 µM | Potency [9] 38.4 µM | Potency [12] 22.4 µM
inactive: outcome [1] | Potency [18] | Potency [3] | Potency [4] | Potency [8] | Potency [15]

Cc1cccc(Br)c1
active: Potency [2] 10.9 µM | Potency [18] 54.8 µM | Potency [12] 40.1 µM
inactive: outcome [1] | Potency [3] | Potency [4] | Potency [14] | Potency [8] | Potency [9] | Potency [10] | Potency [16] | Potency [11]
